Hits are enriched below; roughly 7% of the tested compounds scored in any of these assays.
PLK1 PBD inh = PLK1 (human) polo-box domain binding inhibition. Potency, µM, without a hit: max response, negative = inhibition, most hits filed as inhibitors. Plk1 PBD binding of FITC phosphopeptide, fluorescence polarization. hit rate 2.8% among 360,000. P53350; note: potency is the fitted concentration of half-maximal effect; series mostly up to about 57 µM; % is set by controls: 0 for no effect and ±100 for the full control effect; nearly all actives have a fitted effect of over 65% in size
KAT2A inh = GCN5L2 (KAT2A) acetyltransferase inhibition | Q92830 | GCN5L2 HAT assay, ThioGlo1 CoA-SH fluorescence | Potency, µM (top dose mostly 58.9 µM), for the others: at the top dose activity change, negative = inhibition, usual class: inhibitors | hit rate 0.21% among 390,000 | AID 504327; note: potency is the fitted concentration of half-maximal effect; % is set by controls: 0 for no effect and ±100 for the full control effect
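Compounds, pin-transferred from DMSO stocks, meet 20nM GCN5L2 for 15 min before the reaction begins with H3(1-25) peptide (75uM) and acetyl-CoA (70uM). Thiol-reactive ThioGlo1 reports CoA release over 20 min at room temperature.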
JMJD2A Tudor inh = blocks the human JMJD2A Tudor domain. O75164. AlphaScreen JMJD2A-Tudor / H3K4me3 peptide binding. Potency, µM (top dose mostly 114 µM), for inactives: at the highest dose activity change, negative = inhibition, hits mostly inhibitors. hit rate 4.4% among 390,000. AID 504339; note: potency is the fitted concentration of half-maximal effect; % is set by controls: 0 for no effect and ±100 for the full control effect; nearly all actives have a fitted effect of over 50% in size
Target sequence (O75164 whole entry, looked up, the tested form may be a part): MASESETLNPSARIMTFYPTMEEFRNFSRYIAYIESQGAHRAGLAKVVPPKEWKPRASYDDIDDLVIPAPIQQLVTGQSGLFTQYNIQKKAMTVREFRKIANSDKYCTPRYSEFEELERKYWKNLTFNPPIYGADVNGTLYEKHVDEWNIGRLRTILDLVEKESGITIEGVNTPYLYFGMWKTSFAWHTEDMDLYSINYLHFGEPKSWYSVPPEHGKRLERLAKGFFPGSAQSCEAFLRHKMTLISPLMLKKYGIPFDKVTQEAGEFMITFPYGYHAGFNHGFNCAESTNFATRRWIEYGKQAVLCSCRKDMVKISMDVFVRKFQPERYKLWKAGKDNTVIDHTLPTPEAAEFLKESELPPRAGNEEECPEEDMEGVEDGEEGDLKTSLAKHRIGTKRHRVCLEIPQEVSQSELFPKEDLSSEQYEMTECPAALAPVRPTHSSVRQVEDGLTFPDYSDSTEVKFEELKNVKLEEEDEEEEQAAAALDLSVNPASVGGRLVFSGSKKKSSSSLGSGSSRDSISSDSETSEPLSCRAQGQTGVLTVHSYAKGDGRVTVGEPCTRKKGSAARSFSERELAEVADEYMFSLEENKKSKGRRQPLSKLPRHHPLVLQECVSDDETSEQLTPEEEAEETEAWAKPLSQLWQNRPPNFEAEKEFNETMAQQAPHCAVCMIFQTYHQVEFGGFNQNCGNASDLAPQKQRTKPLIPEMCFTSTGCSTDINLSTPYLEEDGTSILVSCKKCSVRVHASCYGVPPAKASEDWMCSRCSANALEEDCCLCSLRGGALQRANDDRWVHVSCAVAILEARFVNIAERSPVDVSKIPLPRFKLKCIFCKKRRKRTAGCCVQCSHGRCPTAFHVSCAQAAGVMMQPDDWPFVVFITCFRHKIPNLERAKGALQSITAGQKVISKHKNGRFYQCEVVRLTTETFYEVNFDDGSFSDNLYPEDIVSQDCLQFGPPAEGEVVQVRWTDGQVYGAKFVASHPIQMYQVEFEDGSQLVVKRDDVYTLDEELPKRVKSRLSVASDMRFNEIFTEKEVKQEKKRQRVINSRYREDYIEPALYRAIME
PI5P4Ka inh = blocks human PI5P4K alpha kinase activity | P48426 | PI5P4Kalpha enzyme, ADP-Glo luminescence, 60 min; active compounds read low | max response, % | hit rate 1.2% among 330,000 | AID 652105; active = max response of -50% or lower; inconclusive = between -30% and -50%; inactive = -30% or higher; note: value at the top dose of about 77 µM; % is set by controls: 0 for no effect and ±100 for the full control effect
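Enzyme plus substrate dispensed, test compounds pinned in, then ATP (5 microM final) added. After 60 min at RT, ADP-Glo reagent 1 for 45 min and reagent 2 for 30 min preceded luminescence imaging.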
HP1b chromo inh = blocks HP1-beta chromodomain binding to methylated histone tails; P83916; AlphaScreen HP1-beta / biotin-H3K9me3 peptide binding; Potency, µM (titrated, usually from 114 µM), for the others: at the highest dose activity change, negative = inhibition, actives largely listed as inhibitors; hit rate 0.56% among 390,000; AID 540317; note: potency is the fitted concentration of half-maximal effect; nearly all actives have a fitted effect of over 70% in size
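AlphaScreen: HP1-beta (50 nM) preformed 30 min with biotin-H3(1-18)K9me3 peptide (50 nM) in PBS pH 7.4, 0.01% Tween-20. Compound added for 30 min at RT, then streptavidin donor/nickel chelate acceptor beads (10 ug/mL) for 30 min.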
BAZ2B block = BAZ2B (human) inhibition; Q9UIF8; AlphaScreen BAZ2B-H3K14Ac peptide displacement; Potency, µM (highest dose often 114 µM), for the others: at the top dose activity change, negative = inhibition, usual class: inhibitors; hit rate 4.4% among 360,000; note: potency is the fitted concentration of half-maximal effect; % is set by controls: 0 for no effect and ±100 for the full control effect; nearly all actives have a fitted effect of over 60% in size
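Multi-concentration screen (max 110 uM) measuring displacement of acetylated histone H3 peptide from BAZ2B by AlphaScreen, using 50 nM protein, 50 nM peptide and 10 ug/mL streptavidin donor plus Ni-chelate acceptor beads.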
An asterisk follows results filed as active; ? = inconclusive; nt = not tested or not shown; [ ] = another dose, or the depositor's remark. Unless noted, calls come from the whole dose curve; as a rule, active = well fitted curve in the direction sought with a large enough effect; inconclusive = small, poorly fitted or top-dose-only effect, or another doubt; inactive = no such curve, though single readings can be large; an effect the other way counts as inactive or inconclusive.

SMILES	PLK1 PBD inh	KAT2A inh	JMJD2A Tudor inh	PI5P4Ka inh	HP1b chromo inh	BAZ2B block
COc1ccccc1CNC(=O)N1CCN(S(=O)(=O)c2ccc(C)cc2)CC1	0.6%	-16.1%	-12.0%	1.9	5.5%	8.0%
COc1cc2c3c(c1)/C(=C1/SC(NC(C)=O)=NC1=O)C(=O)N3C(C)(C)C=C2C	-13.1%	-1.3%	?	-10.8	?	20µM*
Cc1ccc(C)c(NC(=S)NCCc2c[nH]c3ccccc23)c1	8.5%	2.1%	?	2.8	?	44.7µM*
CCN(CC)CCOC(=O)c1ccc(N/C=C(/C#N)c2nc(-c3cccc(OC)c3)cs2)cc1	-10.0%	-10.4%	-11.4%	-0.1	10.6%	?
O=C(CNC(=O)c1ccccc1)OC(CCc1ccccc1)C(=O)Nc1cc(C(F)(F)F)ccc1Cl (stereo unspecified)	nt	nt	-18.5%	nt	nt	nt
CCCC1NC(=O)c2cccnc2-n2c1nc1ccc(Cl)cc1c2=O (stereo unspecified)	-3.5%	nt	nt	4.3	nt	nt
CC(C)c1ccc(COC(=O)CN2C(=O)NC3(CCCCC3C)C2=O)cc1 (stereo unspecified)	2.3%	-14.9%	-1.0%	16.7	28.1%	-10.0%
CCOc1ccc2ncc(S(=O)(=O)c3ccccc3)c(N3CCN(c4ccc(OC)cc4)CC3)c2c1	-6.9%	-1.7%	?	0.8	?	10µM*
Cc1ccc(C)c(C(=O)CSc2n[nH]c(-c3ccncc3)n2)c1	-3.6%	-10.9%	89.1µM*	-2.8	29.3%	-3.9%
Cc1cc(C)cc(NC(=O)Cc2c(C(=O)O)c(C)cn2C)c1	nt	3.4%	-24.7%	nt	15.5%	-20.6%
NS(=O)(=O)c1ccc(CCNC(=O)C2Cc3ccccc3CN2C(=O)c2ccco2)cc1 (stereo unspecified)	-5.5%	-9.9%	-16.2%	-19.5	34.7%	6.4%
CCOC(=O)CN1NC2(CCCCC2)NC1=S	-11.3%	-2.6%	17.8µM*	-28.8	-19.8%	-5.6%
COC(=O)N1C(=O)[C@](c2ccc(Cl)cc2)(C(C)C)N1C(=O)OC	23.8µM*	-3.5%	-3.4%	6.4	101.4%	2.8%
CCc1ccc(C(=O)c2cn(CC(=O)Nc3ccc(OC)cc3)c3cc4c(cc3c2=O)OCCO4)cc1	nt	2.7%	-11.9%	nt	21.7%	1.3%
COc1ccccc1/C=C/C(=C1/C(=O)N(c2ccccc2)N=C1C)c1ccc(C)cc1	-24.9%	2.9%	2.82µM*	2.3	2.51µM*	2.82µM*
Cc1ccc(NCc2n[nH]c(=S)n2Cc2ccccc2)cc1Cl	-11.9%	-29.8%	?	-2.9	-3.3%	?
O=S(=O)(c1ccc2c(c1)OCCO2)N1CCN(S(=O)(=O)c2c(Cl)cc(C(F)(F)F)cc2Cl)CC1	nt	nt	-13.0%	nt	nt	nt
CC(=O)c1cc2c(cc1NC(=O)CCn1cnnn1)OCO2	-8.8%	-0.5%	-1.4%	-1.9	41.9%	4.3%
CCOC(=O)C1=C(C)N=c2s/c(=C\c3ccc(OCC(=O)O)cc3)c(=O)n2C1c1ccc(OC(C)C)cc1 (stereo unspecified)	23.8µM*	?	?	-6.6	3.6%	?
CCOCCCNCc1ccc(OCCC(C)C)c(OC)c1	-9.8%	-7.6%	?	-14.6	-33.4%	56.2µM*
COc1ccc(CCn2c(=O)c3cccnc3n(CC(=O)Nc3c(C)cc(C)cc3C)c2=O)cc1OC	nt	5.8%	-8.0%	nt	40.9%	-1.1%
CCN(CC)S(=O)(=O)c1cccc(C(=O)N2CC(O)CC2C(=O)OC)c1 (stereo unspecified)	29.9µM*	-0.7%	18.5%[11.4 µM]	-7.0	-3.1%	5.1%
O=C(Nc1nccs1)c1ccc(Br)o1	-1.5%	-4.4%	-11.0%	nt	28.6%	0.4%
O=C(Nc1cccc(-c2nc3ccccc3c(=O)o2)c1)c1ccccc1	21.2µM*	?	25.1µM*	-20.9	?	-32.4%
Cc1ccc(NC(=O)c2ccccc2OCC(=O)Nc2ccccc2F)cc1S(=O)(=O)N(C)C	-9.9%	-8.7%	-17.9%	15.3	28.8%	2.3%
SMILES	PLK1 PBD inh	KAT2A inh	JMJD2A Tudor inh	PI5P4Ka inh	HP1b chromo inh	BAZ2B block
Cc1ncc([N+](=O)[O-])n1CCOC(=O)NC(NCc1ccccc1)C(Cl)(Cl)Cl (stereo unspecified)	-3.9%	-1.3%	-16.2%	-1.0	26.7%	-1.0%
CC(C)n1c(SCCCc2ccccc2)nc2c1c(=O)[nH]c(=O)n2C	9.47µM*	1.6%	-2.1%	-4.9	-9.6%	1.2%
O=c1[nH]c(=S)c2[nH]cnc2[nH]1	nt	nt	-10.8%[57.1 µM]	nt	3.9%[57 µM]	nt
CCN(CC)C(=O)C1CCCN(Cc2ccc(OC)c(C)c2)C1 (stereo unspecified)	-5.1%	-0.3%	0.891µM*	-27.3	?	?
COc1ccc(NC(=O)c2c(Nc3ccccc3)sc(C(=O)c3ccc(F)cc3)c2N)cc1	-8.8%	3.8%	44.7µM*	3.9	-31.5%	?
COc1ccc(N2CCN(CCC(O)c3ccc4ccccc4c3)CC2)cc1 (stereo unspecified)	-7.8%	-2.3%	50.1µM*	1.9	?	21.7%
COC(=O)c1[nH]c(C)c(/C(O)=C2\C(=O)C(=O)N(CCN3CCOCC3)C2c2cccnc2)c1C (stereo unspecified)	-11.9%	-0.7%	22.4µM*	nt	12.1%	-3.9%
CC(C)=CCOc1ccc2c(C)c(CC(=O)N3C[C@H]4C[C@@H](C3)c3cccc(=O)n3C4)c(=O)oc2c1C	0.5%	-1.9%	-15.6%	3.6	39.9%	-2.7%
Cc1cccc(NC(=O)CN2C(=O)S/C(=C\C(=O)Nc3ccc(Cl)cc3)C2=O)c1	-7.5%	-0.6%	-3.3%	-14.3	12.2%	1.7%
CC1CCCC(NC(=O)c2ccc3c(c2)NC(=O)CS3)C1C (stereo unspecified)	6.4%	-5.9%	21.8%	0.6	43.7%	-10.1%
COc1ccc(-c2nc3c(c(SCC(=O)Nc4ccccc4OC)n2)Cc2cccc(C)c2O3)cc1	nt	1.3%	-14.6%	nt	40.9%	-12.0%
COc1ccc(/C=C2\OC(=O)c3c(OC)cccc32)cc1OC	-2.7%	-17.7%	16.7%	-1.1	38.6%	8.9%
COc1ccc(C2=NN(C(=O)CCC(=O)O)C(c3ccc(OC)cc3)C2)cc1 (stereo unspecified)	-1.0%	-2.4%	-17.8%	-2.3	37.3%	4.0%
CCCCn1c(N)c(N(CC)C(=O)c2cc(CC)c(C)s2)c(=O)[nH]c1=O	-5.4%	-7.9%	-10.3%	-3.2	40.7%	-2.0%
CC(C)(C)n1cnc2cc(NCc3ccc(Br)cc3)ccc21	21.2µM*	-17.7%	20µM*	-8.7	?	31.6µM*
COC(=O)c1c(C(=O)OC)c2ccccn2c1C(=O)c1ccc([N+](=O)[O-])cc1	-8.0%	-6.9%	?	?	-15.0%	?
